GAA glycogen mod – alters human alpha-glucosidase cleavage of glycogen | P10253 | recombinant GAA, glycogen substrate, Amplex Red glucose oxidase fluorescence | Potency, µM (titrated, usually from 76.4 µM), for inactives: at the top dose activity change, negative = inhibition, hits mostly inhibitors | actives 0.38% (n = 300,000) | AID 2100;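 note: potency is the fitted concentration of half-maximal effect; 0% = full enzyme reaction and -100% = no-enzyme basal signal; the screen sought inhibitors and activators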
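Recombinant enzyme (4 nM final) with compounds titrated up to 77 uM and bovine liver glycogen (30 ug) in citrate pH 5.0, 0.01% Tween-20, 37 C 40 min. Released glucose detected by Amplex Red/glucose oxidase (Ex 573/Em 610); AC50 from Hill fits.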
N370S GC – N370S glucocerebrosidase modulation, Gaucher chaperone candidate; actives 0.092% (n = 330,000); Potency, µM (top dose mostly 59.4 µM), inactives show at the top dose activity change, negative = inhibition, actives largely listed as inhibitors; N370S GC spleen homogenate, 4MU-glucoside fluorescence;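 note: potency is the fitted concentration of half-maximal effect; 0% = full enzyme activity and -100% = no enzyme basal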
GLA inh pH 4.5 – inhibitors of human alpha-galactosidase A at pH 4.5 | purified enzyme, 4-MU-alpha-Gal fluorescence, pH 4.5 | 230,000 tested, under 10 active | activity change, negative = inhibition, % at 105 µM | P06280;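 note: 0% = full activity with enzyme and -100% = basal without enzyme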
GAA inh – inhibitors of human lysosomal alpha-glucosidase; P10253; Potency, µM (highest dose often 76.9 µM), for inactives: at the highest dose activity change, negative = inhibition, hits mostly inhibitors; purified human GAA, 4-MU-alpha-glucoside fluorescence; actives 0.005% (n = 200,000);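 note: potency is the fitted concentration of half-maximal effect; plate controls were uninhibited enzyme wells for no effect and no-enzyme background for full effect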
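Fluorescence at Ex 365/Em 440 nm from 4-methylumbelliferone reported enzyme activity after 20 min at room temperature. Reactions used 4 nM enzyme and 400 uM substrate at pH 5.0; curves fitted with the Hill equation.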
GAA spleen mod – inhibits or activates alpha-glucosidase in human spleen homogenate | actives 0.006% (n = 240,000) | human spleen homogenate, 4-MU-alpha-glucoside fluorescence | Potency, µM (doses to about 79.9 µM), without a hit: top-dose activity change, negative = inhibition, most hits filed as inhibitors;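 note: potency is the fitted concentration of half-maximal effect; 0% = enzyme with vehicle and -100% = no enzyme basal signal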
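AC50 values come from Hill-equation fits of concentration-response data, normalized to no-enzyme and full-activity controls. Enzyme source: 1 ug human spleen homogenate; 1 mM fluorogenic 4-MU glucoside, pH 5.0 citrate buffer, 37 C, 40 min.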
aGal spleen mod – inhibits or activates alpha-galactosidase in human spleen homogenate; human spleen homogenate, 4MU-alpha-Gal fluorescence, 40 min; Potency, µM (highest dose often 80 µM), without a hit: top-dose activity change, negative = inhibition, hits mostly inhibitors; actives 0.008% (n = 240,000); AID 2107;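 note: potency is the fitted concentration of half-maximal effect; 0% = enzyme with vehicle and -100% = no enzyme basal signal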
Target sequence (P06280 32-429 limits assumed): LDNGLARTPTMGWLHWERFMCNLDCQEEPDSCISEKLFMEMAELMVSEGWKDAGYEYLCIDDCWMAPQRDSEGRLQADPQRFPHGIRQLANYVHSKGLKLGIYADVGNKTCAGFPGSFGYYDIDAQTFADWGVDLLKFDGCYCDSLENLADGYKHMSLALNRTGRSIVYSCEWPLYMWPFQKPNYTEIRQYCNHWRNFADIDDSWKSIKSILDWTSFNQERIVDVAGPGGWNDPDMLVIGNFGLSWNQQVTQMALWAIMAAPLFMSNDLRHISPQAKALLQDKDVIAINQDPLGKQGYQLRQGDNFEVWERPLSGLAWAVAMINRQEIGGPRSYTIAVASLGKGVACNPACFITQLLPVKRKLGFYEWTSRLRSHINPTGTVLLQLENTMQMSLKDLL
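Human spleen homogenate (1 ug) as enzyme source, 4-methylumbelliferyl-alpha-D-galactopyranoside 1 mM final, citrate/phosphate pH 5.0 with 0.01% Tween-20. Compounds 40 min at 37C, NaOH/glycine stop; fluorescence Ex 365/Em 440, Hill-fit AC50.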
Active calls of the source: *; ? = inconclusive; · = not tested or not shown; ! = a repeat was not active; [ ] = remark or other dose. This is a sample that favours compounds with a hit; in the whole collection about 0.43% have one here. Calls come from the whole dose curve; as a rule, active = well fitted curve in the direction sought with a large enough effect; inconclusive = small, poorly fitted or top-dose-only effect, or another doubt; inactive = no such curve, though single readings can be large; an effect the other way counts as inactive or inconclusive.

SMILES	GAA glycogen mod	N370S GC	GLA inh pH 4.5	GAA inh	GAA spleen mod	aGal spleen mod
COc1ccc(N2CCN(C(=O)CSc3nnc(-c4cc5ccccc5cc4O)n3C)CC2)cc1	-14.3%	8.0%	4.0	0.8%	6.5%	-0.9%
O=C(Nc1nsc(-c2ccccc2)n1)c1cccs1	1.5%	4.0%	4.1	-2.3%	8.1%	4.5%
CCOC(=O)c1c(C)[nH]c(C=Nc2ccccc2)c1O	3.8%	-11.4%	-7.7	0.6%	0.1%	2.9%
O=c1oc2ccccc2nc1/C=C(\O)c1ccc(Br)cc1	?	5.8%	-0.3	·	-5.5%	-16.3%
O=C1Cc2ccccc2C(=O)N1OCc1ccc(Cl)cc1Cl	25.1µM*	-5.8%	0.1	4.2%	-3.6%	-7.9%
COC(=O)c1c(C)sc(-c2c(-c3ccc4c(c3)OCCO4)[nH]c3[nH]c(=O)[nH]c(=O)c23)c1O	25.1µM*	·	·	·	·	·
CCOC(=O)C(C(C)=O)c1c(Br)c(O)c(O)c2c(C(=O)c3ccc(C)cc3)coc12 (configuration not stated)	31.6µM*	1.1%	3.0	-9.5%	-12.6%	-3.2%
CCc1cc2c(Nc3ccc(O)cc3)nc(C)nc2s1	·	20µM*	·	·	·	·
CCOC(=O)C(=O)c1c(-c2ccc(C)cc2)nc2ccccn12	-9.6%	2.8%	-5.5	-5.5%	-5.3%	2.5%
CC(=O)c1ccc2c3c(ccc(O)c13)CC2	31.4µM*	5.6%	-0.3	4.0%	1.2%	-1.1%
Oc1ccc(-c2nc3ccccn3c2NCc2ccc3c(c2)OCO3)cc1	35.5µM*	?	10.1	8.8%	-22.7%	8.1%
Cc1ccc(OCC(=O)N/N=C/C=C/c2ccco2)cc1C	7.7%	1.2%	-5.3	0.1%	-12.8%	-6.9%
CCCCn1cnc2c(c(-c3ccccc3)c(-c3ccccc3)n2Cc2ccco2)c1=N	4.4%	?	-3.2	·	1.5%	-0.8%
Cc1nn(-c2ccccc2)c(C)c1/C=N/N1CCN(c2ccccc2)CC1	-12.9%	-7.3%	-9.4	?	-6.1%	1.5%
O=C(O)c1cc(NCc2c(F)cccc2Cl)ccc1N1CCOCC1	7.08µM*	24.0%	2.2	2.8%	-6.6%	-0.1%
COc1ccccc1-c1nnc2n1N=C(c1ccc(O)c(O)c1)CS2	11.2µM*	-5.9%	-3.0	-7.3%	-1.2%	-1.4%
Cc1ccc2nc3c(c(Nc4ccc(O)cc4)c2c1)CCC3	12.6µM*	?	·	·	·	·
c1csc(CSc2nnc3sc4ccccc4n23)c1	7.8%	-5.6%	-8.8	4.1%	4.1%	7.0%
CN1/C(=C\C(=O)COC(=O)c2ccc(O)c(O)c2)C(C)(C)c2ccccc21	10µM*	-19.8%	-0.8	-0.2%	-2.5%	9.2%
COc1ccc(NC(=O)c2c(C)oc3ccc(O)c(CN4CCCC4)c23)cc1Cl	-8.9%[76.3 µM]	·	·	·	·	·
Oc1cccc(/C=N/N2CCN(c3ccccn3)CC2)c1	?	1.2%	-7.5	·	0.1%	-0.2%
CC(=O)c1ccc(N2CCOCC2)cc1O	·	-0.1%	·	·	2.0%	-3.2%
Cc1cc([N+](=O)[O-])cc2c1NCC1CC=CC21 (configuration not stated)	-2.5%	-23.9%	-2.7	1.6%	1.7%	3.7%
CCOc1ccc(N(CC(=O)NCCc2ccc(Cl)cc2)S(=O)(=O)c2c(C)[nH]c(=O)[nH]c2=O)cc1	6.5%	10µM*	-2.9	1.3%	4.8%	4.5%
COc1ccc2c(c1O)-c1ccccc1CCN(C)C2	-1.7%	22.4%	5.3	·	4.1%	4.8%
SMILES	GAA glycogen mod	N370S GC	GLA inh pH 4.5	GAA inh	GAA spleen mod	aGal spleen mod
Nc1ccc(Nc2ccccc2)c(S(=O)(=O)O)c1	14.1µM*	5.0%	4.8	-2.8%	-15.4%	-15.7%
CCOc1ccc(CNC(=O)CCCC(=O)n2ncc3cc(C)ccc32)cc1	-5.1%[76.3 µM]	-2.3%	·	·	·	·
CCNc1ccc(S(=O)(=O)N(C)C)cc1NCC(=O)Nc1ccc(Br)cc1F	?	8.9%	0.2	0.0%	-4.6%	3.6%
Cc1ccc(CNC(=O)Cn2nnc(C(=O)Nc3ccc(Br)cc3)c2N)cc1	·	-0.4%	·	·	·	·
COc1cccc(OCC(=O)NNC(=S)Nc2ccc(Cl)cc2Cl)c1	56.2µM*	3.9%	-0.6	8.4%	7.8%	12.1%
Cc1cccc(C(=O)NCCCNC(=O)c2ccccn2)c1	-5.6%	3.0%	·	·	·	·
COc1cc(-c2cc(=O)c3c(O)c(OC)c(OC)c(O)c3o2)ccc1O	22.4µM*	-13.5%	-1.0	·	-24.9%	-1.3%
COc1cccc(CNc2ccc3[nH]c(=O)[nH]c3c2)c1OCc1ccccc1F	28.2µM*	8.6%	·	·	·	·
COc1ccccc1N1C(=O)N(C(C)=O)C2C1Nc1ccccc1N2C (configuration not stated)	35.5µM*	0.2%	-0.5	-7.5%	-1.6%	0.1%
Cc1cc(C)c2c(=O)n(-c3ccccc3)[nH]c2n1	-24.8%	-15.7%	8.4	-3.0%	-5.5%	-5.5%
CCN(C(=O)CN1CCN(c2ccc(O)cc2)CC1)c1c(N)n(Cc2ccccc2)c(=O)[nH]c1=O	17.8µM*	2.7%	8.4	-1.2%	3.1%	6.3%
CC(C)C[C@H](NC(=O)[C@H](CC(C)C)NC(=O)[C@@H](Cc1c[nH]c2ccccc12)NC(=O)[C@H](Cc1ccccc1)NC(=O)[C@@H](Cc1c[nH]c2ccccc12)NC(=O)[C@H](CCC(N)=O)NC(=O)[C@H](CCC(N)=O)NC(=O)[C@@H]1CCCN1C(=O)[C@H](CCCCN)NC(=O)[C@@H]1CCCN1C(=O)[C@H](N)CCCN=C(N)N)C(N)=O	·	-3.2%	·	·	-5.4%	7.0%
CC(=O)Nc1cnc2ccccc2n1	-1.3%	1.5%	-2.9	-3.3%	-1.1%	-3.3%
Cc1ccc(CSC2=NCCN2S(=O)(=O)c2ccccc2)cc1	-0.3%	8.4%	-6.1	-9.0%	1.4%	2.1%
O=[N+]([O-])c1ccccc1/C=N\Nc1nccs1	·	-8.5%	·	·	·	·
CCc1cccc(C)c1Nc1c(-c2cccc(O)c2)nc2sccn12	35.5µM*	·	·	·	·	·
CCOC(=O)CC(=O)CSc1nc2ccc(C)cc2cc1C#N	-3.9%	22.4µM*	-6.7	?	-2.3%	4.7%
CCOc1ccc2oc(C(=O)NC(C)(C)CC)c(C)c2c1	-16.6%	9.0%	1.7	5.0%	-4.9%	-6.2%
Cc1ccc(-c2nnc3c4ccccc4c(C)nn23)cc1S(=O)(=O)N1CCN(CCO)CC1	4.1%	15.8µM*	6.5	-3.7%	-10.0%	3.1%

Compound activity as filed in PubChem BioAssay.
